Data from PubChem BioAssay (EPA / NIEHS).
The source made the active and inactive calls. The calls were made as follows: active = hit-call score of the fitted dose curve at least 0.9, where 1 is the maximum; inactive = score below 0.9.

Assays:
[1] = read-out: TIMP metallopeptidase inhibitor 2 (TIMP2), TIMP2 (gene 7077); experiment: BSK_KF3CT_TIMP2: BioMAP Diversity Plus: KF3CT Assay for TIMP metallopeptidase inhibitor 2 (TIMP2) Biomarker Activity (AID 2283071); settings: primary human keratinocytes with fibroblasts; actives raise or lower the signal
Procedure, shortened: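 Co-culture of human primary keratinocytes and foreskin fibroblasts, measured 24 h after chemical dosing. TIMP-2 quantified by ELISA and fitted in both directions relative to DMSO. Cytotoxicity checked in parallel cultures by SRB total-protein staining.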

[2] = read-out: Transforming growth factor beta 1 (TGFb1), TGFB1 (gene 7040); experiment: BSK_KF3CT_TGFb1: BioMAP Diversity Plus: KF3CT Assay for Transforming growth factor beta 1 (TGFb1) Biomarker Activity (AID 2283072); settings: primary human keratinocytes with fibroblasts; actives raise or lower the signal
Procedure, shortened: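 Human keratinocyte/foreskin fibroblast co-culture; TGF-b1 measured by ELISA 24 h after dosing, fitted bidirectionally versus DMSO. Cytotoxicity checked in parallel cultures by total protein (SRB staining, 560 nm).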

[3] = read-out: C-C motif chemokine 2 (Homo sapiens) (UniProt P13500); experiment: BSK_KF3CT_MCP1: BioMAP Diversity Plus: KF3CT Assay for Monocyte Chemoattractant Protein 1 (MCP1/CCL2) Biomarker Activity (AID 2283073); settings: primary human keratinocytes with fibroblasts; actives raise or lower the signal
Procedure, shortened: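 Human keratinocyte–foreskin fibroblast co-culture; MCP-1 measured by ELISA 24 h after dosing. Bidirectional fit vs DMSO; cytotoxicity tracked by SRB total protein in parallel cultures.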

[4] = read-out: Matrix Metallopeptidase 9 (MMP9), MMP9 (gene 4318); experiment: BSK_KF3CT_MMP9: BioMAP Diversity Plus: KF3CT Assay for Matrix Metallopeptidase 9 (MMP9) Biomarker Activity (AID 2283074); settings: primary human keratinocytes with fibroblasts; actives raise or lower the signal;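 as to AC50: MMP9 protein level quantified by ELISA in the co-culture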
Procedure, shortened: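 Human keratinocyte and foreskin fibroblast co-culture exposed to chemicals for 24 h; MMP9 biomarker measured by ELISA, bidirectional fitting relative to DMSO; cytotoxicity tracked by SRB total protein staining in parallel cultures.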

CD40, CD40 (gene 958) [5] = experiment: BSK_LPS_CD40: BioMAP Diversity Plus: LPS Assay for CD40 Biomarker Activity (AID 2283076); settings: primary human HUVEC with PBMC; actives raise or lower the signal
Procedure, shortened: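 HUVEC plus PBMC co-culture stimulated with LPS; CD40 quantified by ELISA 24 h after compound dosing. Fitting was bidirectional relative to DMSO. SRB staining of parallel cultures flagged overt cytotoxicity.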

[6] = read-out: E-selectin (Homo sapiens) (UniProt P16581); experiment: BSK_LPS_Eselectin: BioMAP Diversity Plus: LPS Assay for Eselectin Biomarker Activity (AID 2283077); settings: primary human HUVEC with PBMC; actives raise or lower the signal
Procedure, shortened: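 Human umbilical vein endothelial cells co-cultured with PBMC under LPS stimulation; cell-surface E-selectin measured by ELISA 24 h after dosing. Change in either direction versus DMSO, with SRB total-protein staining in parallel cultures for cytotoxicity.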

[7] = read-out: Interleukin-8 (IL8), CXCL8 (gene 3576); experiment: BSK_LPS_IL8: BioMAP Diversity Plus: LPS Assay for Interleukin-8 (IL8) Biomarker Activity (AID 2283078); settings: primary human HUVEC with PBMC; actives raise or lower the signal
Procedure, shortened: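 Human umbilical vein endothelial cells co-cultured with PBMC, LPS-stimulated, exposed to compound for 24 h. IL-8 quantified by ELISA; fitted in both directions against DMSO, with SRB total-protein staining of parallel cultures for cytotoxicity.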

[8] = BSK_LPS_SRB: Viability Assessment in the BioMAP Diversity Plus: LPS Assay (AID 2283079); settings: primary human HUVEC with PBMC;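 also: total protein by sulforhodamine B absorbance as a cytotoxicity measure; measured one day after compound addition; fitted in both directions against DMSO so loss or gain of signal counts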
Procedure, shortened: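 Co-culture of human umbilical vein endothelial cells and PBMC, read 24 h after dosing. Total protein by 0.1% SRB staining after 10% TCA fixation, absorbance at 560 nm; bidirectional fit against DMSO.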

[9] = read-out: Interleukin-1 alpha (IL1a), IL1A (gene 3552); experiment: BSK_LPS_IL1a: BioMAP Diversity Plus: LPS Assay for Interleukin-1 alpha (IL1a) Biomarker Activity (AID 2283080); settings: primary human HUVEC with PBMC; actives raise or lower the signal
Procedure, shortened: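 Human umbilical vein endothelial cells co-cultured with PBMC and stimulated with LPS; IL-1a measured by ELISA 24 h after dosing. Bidirectional fitting against DMSO; cytotoxicity checked by SRB staining in parallel cultures.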

[10] = read-out: Monocyte Chemoattractant Protein-1 (MCP1), CCL2 (gene 6347); experiment: BSK_LPS_MCP1: BioMAP Diversity Plus: LPS Assay for Monocyte Chemoattractant Protein-1 (MCP1) Biomarker Activity (AID 2283081); settings: primary human HUVEC with PBMC; actives raise or lower the signal;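 also: secreted MCP-1 protein quantified by ELISA in culture supernatant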
Procedure, shortened: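 Human umbilical vein endothelial cells co-cultured with PBMC, LPS-stimulated; secreted MCP-1 measured by ELISA 24 h after compound addition. Bidirectional curve fitting against DMSO baseline; SRB total-protein staining in parallel cultures for cytotoxicity.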

[11] = BSK_LPS_PGE2: BioMAP Diversity Plus: LPS Assay for Prostaglandin E2 (PGE2) Biomarker Activity (AID 2283082); settings: primary human HUVEC with PBMC; actives raise or lower the signal;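 as to AC50: secreted prostaglandin E2 measured by ELISA in LPS-stimulated co-culture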
Procedure, shortened: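 HUVEC plus human PBMC co-culture stimulated with LPS; secreted PGE2 quantified by ELISA 24 h after chemical dosing. Activity fitted bidirectionally against DMSO baseline; parallel SRB staining (0.1% SRB after 10% TCA fixation, 560 nm) flags overt cytotoxicity.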

[12] = read-out: Macrophage colony-stimulating factor (MCSF), CSF1 (gene 1435); experiment: BSK_LPS_MCSF: BioMAP Diversity Plus: LPS Assay for Macrophage colony-stimulating factor (MCSF) Biomarker Activity (AID 2283083); settings: primary human HUVEC with PBMC; actives raise or lower the signal
Procedure, shortened: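 HUVEC–PBMC co-culture, M-CSF measured by ELISA 24 h after chemical dosing. Fitted in both directions relative to DMSO as negative control; overt cytotoxicity assessed by SRB total-protein staining in parallel cultures.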

[13] = read-out: Tissue Factor, F3 (gene 2152); experiment: BSK_LPS_TissueFactor: BioMAP Diversity Plus: LPS Assay for Tissue Factor Biomarker Activity (AID 2283084); settings: primary human HUVEC with PBMC; actives raise or lower the signal
Procedure, shortened: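 Human umbilical vein endothelial cells co-cultured with PBMC were dosed with compound. Cell-surface CD142 was measured by ELISA 24 h later. Activity was fitted bidirectionally against DMSO, with SRB total-protein staining in parallel cultures for cytotoxicity.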

[14] = read-out: Tumor necrosis factor (Homo sapiens) (UniProt P01375); experiment: BSK_LPS_TNFa: BioMAP Diversity Plus: LPS Assay for Tumour Necrosis Factor alpha (TNFa) Biomarker Activity (AID 2283085); settings: primary human HUVEC with PBMC; actives raise or lower the signal
Procedure, shortened: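 Human umbilical vein endothelial cells co-cultured with PBMC and stimulated with LPS. TNFa was measured by ELISA 24 h after chemical dosing, fitted bidirectionally relative to DMSO.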

[15] = read-out: Vascular cell adhesion molecule 1 (VCAM1), VCAM1 (gene 7412); experiment: BSK_LPS_VCAM1: BioMAP Diversity Plus: LPS Assay for Vascular cell adhesion molecule 1 (VCAM1) Biomarker Activity (AID 2283086); settings: primary human HUVEC with PBMC; actives raise or lower the signal
Procedure, shortened: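 Human umbilical vein endothelial cells co-cultured with PBMC and stimulated with LPS; VCAM-1 measured by ELISA 24 h after dosing. Bidirectional curve fitting against DMSO baseline; cytotoxicity tracked in parallel by SRB total-protein staining.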

CD40, CD40 (gene 958) [16] = experiment: BSK_SAg_CD40: BioMAP Diversity Plus: SAg Assay for CD40 Biomarker Activity (AID 2283088); settings: primary human HUVEC with PBMC; actives raise or lower the signal
Procedure, shortened: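 HUVEC plus PBMC co-culture, superantigen-activated, with CD40 read by ELISA 24 h after dosing. Curves fitted in both directions against DMSO. Overt cytotoxicity checked by parallel SRB total-protein staining.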

CD69, CD69 (gene 969) = experiment: BSK_SAg_CD69: BioMAP Diversity Plus: SAg Assay for CD69 Biomarker Activity (AID 2283089); settings: primary human HUVEC with PBMC; actives raise or lower the signal;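 as to AC50: cell surface CD69 protein quantified by ELISA with fluorescence detection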
Procedure, shortened: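 HUVEC co-cultured with PBMC were dosed with chemical, and CD69 was measured by ELISA with fluorescence read-out 24 h later. Bidirectional curve fitting used DMSO as negative control and activity baseline.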

[17] = read-out: Monocyte Chemoattractant Protein-1 (MCP1), CCL2 (gene 6347); experiment: BSK_SAg_MCP1: BioMAP Diversity Plus: SAg Assay for Monocyte Chemoattractant Protein-1 (MCP1) Biomarker Activity (AID 2283090); settings: primary human HUVEC with PBMC; actives raise or lower the signal
Procedure, shortened: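 MCP-1 levels in the endothelial–PBMC SAg co-culture were quantified by ELISA at 24 h post-dosing; both increases and decreases versus DMSO scored. Cytotoxicity monitored by SRB total protein in parallel cultures.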

[18] = read-out: urokinase plasminogen activator (uPA), PLAU (gene 5328); experiment: BSK_KF3CT_uPA: BioMAP Diversity Plus: KF3CT Assay for urokinase plasminogen activator (uPA) Biomarker Activity (AID 2283075); settings: primary human keratinocytes with fibroblasts; actives raise or lower the signal
Procedure, shortened: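 Primary human keratinocyte/foreskin fibroblast co-culture exposed to chemical; uPA measured by ELISA at 24 h. Bidirectional fit versus DMSO, with parallel SRB total-protein staining for cytotoxicity.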

CD38, CD38 (gene 952) = experiment: BSK_SAg_CD38: BioMAP Diversity Plus: SAg Assay for CD38 Biomarker Activity (AID 2283087); settings: primary human HUVEC with PBMC; actives raise or lower the signal
Procedure, shortened: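 Human HUVEC plus PBMC co-culture stimulated with superantigen; CD38 measured by ELISA 24 h after chemical dosing. Fluorescence read-out, bidirectional fit against DMSO; cytotoxicity tracked in parallel by SRB and Alamar Blue.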

Measured: AC50

Tumor necrosis factor (Homo sapiens), sequence (P01375 whole entry, looked up): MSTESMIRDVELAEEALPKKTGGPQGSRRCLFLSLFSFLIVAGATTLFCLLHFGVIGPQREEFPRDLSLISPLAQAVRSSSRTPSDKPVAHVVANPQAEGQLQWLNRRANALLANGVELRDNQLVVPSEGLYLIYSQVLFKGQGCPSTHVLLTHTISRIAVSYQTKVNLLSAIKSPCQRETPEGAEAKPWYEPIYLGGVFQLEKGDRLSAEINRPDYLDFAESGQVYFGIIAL
E-selectin (Homo sapiens), sequence (P16581 whole entry, looked up): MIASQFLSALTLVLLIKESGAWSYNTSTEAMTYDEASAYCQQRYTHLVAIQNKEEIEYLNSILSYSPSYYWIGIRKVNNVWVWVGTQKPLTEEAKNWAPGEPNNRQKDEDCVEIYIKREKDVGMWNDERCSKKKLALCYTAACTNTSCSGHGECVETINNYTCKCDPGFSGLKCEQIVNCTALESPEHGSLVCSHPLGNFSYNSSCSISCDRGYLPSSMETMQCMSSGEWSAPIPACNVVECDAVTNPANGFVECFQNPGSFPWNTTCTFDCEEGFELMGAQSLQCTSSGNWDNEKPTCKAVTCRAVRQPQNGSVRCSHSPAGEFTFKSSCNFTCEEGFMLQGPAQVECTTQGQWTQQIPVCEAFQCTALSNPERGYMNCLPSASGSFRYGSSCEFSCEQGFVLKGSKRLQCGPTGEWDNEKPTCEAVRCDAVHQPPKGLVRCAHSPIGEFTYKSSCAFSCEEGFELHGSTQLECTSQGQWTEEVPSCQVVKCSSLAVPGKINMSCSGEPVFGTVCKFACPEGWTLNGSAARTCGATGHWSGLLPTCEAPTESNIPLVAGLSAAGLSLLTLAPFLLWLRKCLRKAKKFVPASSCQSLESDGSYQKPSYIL

CN(C[C@@H](CC[N+]12CCC(C3CCCCC3)(CC1)CC2)c1ccc(Cl)c(Cl)c1)C(=O)c1cc(C(F)(F)F)cc(C(F)(F)F)c1
inactive: [11]
active: [1] 7.76 µM | [2] 7.34 µM | [3] 9.72 µM | [4] 7.39 µM | CD40, CD40 (gene 958) [5] 19.1 µM | [6] 26.4 µM | [7] 24.8 µM | [8] 24.6 µM | [9] 18.4 µM | [10] 23.4 µM | [12] 23.6 µM | [13] 25 µM | [14] 13.7 µM | [15] 31.3 µM | CD40, CD40 (gene 958) [16] 20 µM | CD69, CD69 (gene 969) 21.9 µM | [17] 17.1 µM

CN(C)C(=O)C1(N2CCCCC2)CCN(CC[C@@]2(c3ccc(Cl)c(Cl)c3)CN(C(=O)c3ccccc3)CCO2)CC1
inactive: [11]
active: [1] 32.7 µM | [2] 29.8 µM | [3] 35 µM | [18] 32.1 µM | CD40, CD40 (gene 958) [5] 16.8 µM | [6] 29.2 µM | [7] 25.7 µM | [8] 18.9 µM | [9] 18.9 µM | [10] 25.2 µM | [12] 20.8 µM | [13] 31.2 µM | [14] 35.4 µM | [15] 26.6 µM | CD38, CD38 (gene 952) 21.3 µM | CD40, CD40 (gene 958) [16] 18.9 µM | CD69, CD69 (gene 969) 16.5 µM | [17] 22.2 µM

Cc1ncc(CO)c(CO)c1O
inactive: [1] | [2] | [3] | [4] | [18] | CD40, CD40 (gene 958) [5] | [6] | [7] | [8] | [9] | [11] | [14] | [15] | CD40, CD40 (gene 958) [16] | CD69, CD69 (gene 969) | [17]

CCCCCCCCOc1ccc(C(=O)c2ccccc2)c(O)c1
inactive: [1] | [2] | [3] | [4] | [18] | [6] | [7] | [8] | [9] | [11] | [14] | [15] | CD69, CD69 (gene 969) | [17]
active: CD40, CD40 (gene 958) [5] 25.3 µM | CD38, CD38 (gene 952) 15.7 µM | CD40, CD40 (gene 958) [16] 30.3 µM

COc1cc(C(=O)NC2CCN(C)CC2)ccc1Nc1ncc2c(n1)N(C1CCCC1)CC(F)(F)C(=O)N2C
active: [1] 28.9 µM | [2] 29.8 µM | [3] 5.37 µM | [4] 18.6 µM | CD40, CD40 (gene 958) [5] 10.1 µM | [6] 22.6 µM | [7] 18.6 µM | [8] 8.37 µM | [9] 6.03 µM | [11] 5.48 µM | [14] 15.1 µM | [15] 11.2 µM | CD40, CD40 (gene 958) [16] 16.6 µM | CD69, CD69 (gene 969) 10.8 µM | [17] 13.9 µM

Cc1cn([C@H]2C[C@H](N=[N+]=[N-])[C@@H](CO)O2)c(=O)[nH]c1=O
inactive: [1] | [2] | [3] | [4] | CD40, CD40 (gene 958) [5] | [6] | [7] | [8] | [9] | [11] | [12] | [13] | [14] | [15] | CD40, CD40 (gene 958) [16] | CD69, CD69 (gene 969) | [17]
